From PubChem BioAssay (NCATS) come the findings set out here.

Assay [1] in a line: qHTS Assay for Identification of Small Molecule Agonists for Thrombopoietin (TPO) Signaling Pathway (AID 917). Note: potency is the fitted concentration of half-maximal effect. In a few lines:
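Stimulation at the TPO EC50 (26 pM final) was used to detect activators. Ba/F3 mouse cells bearing human TPO receptor and a luciferase reporter under the Glycoprotein IIb promoter were exposed to compounds for 24 hrs at 37 C.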

Assay [2] has as its target Muscarinic acetylcholine receptor M1 (Rattus norvegicus) (UniProt P08482). Description: qHTS Assay for Antagonists of Acetylcholine Muscarinic M1 Receptor: Kinetic Measurement of Intracellular Calcium Response (AID 943). Note: nearly all actives have a fitted effect of over 75% in size. Note: potency is the fitted concentration of half-maximal effect. In a few lines: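 Read-out: peak over basal Fluo-4 fluorescence, kinetic at 1 Hz for 4 min after EC80 carbachol (100 nM final). Rat M1-CHO cells, dye loaded 1 h at 37C, compound added 10 min before agonist.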

The target is the same in assay [3]. The assay is described as follows: qHTS Assay for Antagonists of Acetylcholine Muscarinic M1 Receptor: Measurement of IP-One Response (AID 944). Note: nearly all actives have a fitted effect of over 75% in size. Note: potency is the fitted concentration of half-maximal effect. In a few lines: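 Read-out: HTRF competition between d2-IP1 and Eu-cryptate anti-IP1 antibody, emission 620 and 665 nm. Stimulus was carbachol, EC80 (200 nM), for 30 min in M1-CHO cells (rat receptor), after 10 min compound pre-treatment.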

Assay [4] in a line: Cell Viability - LYMP2-001 (AID 921). Note: nearly all actives have a fitted effect of over 70% in size. Note: potency is the fitted concentration of half-maximal effect. In a few lines: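 Human lymphoblastoid LYMP2-001 cells, 2500 per well, in complete medium, treated 24 h at 37 C. Viability from cellular ATP by CellTiter-Glo luminescence; AC50 from Hill-equation fits of qHTS concentration-response.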
Assay [5] in a line: MultiTox-Fluor Cytotoxicity Assay - LYMP1-001 - Dead Cells (AID 946).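 Note: cells exposed to compound for 16 h.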 Note: potency is the fitted concentration of half-maximal effect. In a few lines:
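Seed 2500 LYMP1-001 cells/well, incubate 5 hr at 37 C; add compound, 16 hr at 37 C; add MultiTox-Fluor reagent, 60 min RT; read dead-cell fluorescence Ex/Em=485/520. Normalize to DMSO and 15 uM tetraoctylammonium bromide.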

A short description of assay [6]: MultiTox-Fluor Cytotoxicity Assay - LYMP1-001 - Live Cells (AID 947). Note: potency is the fitted concentration of half-maximal effect.
Assay [7] is described as follows: Confirmation and Secondary Assay for Modulators of Hemoglobin Beta Chain Splicing at IVS2 705 locus (AID 930).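 Note: HeLa cells stably expressing the EGFP-705 splicing reporter; series mostly up to about 46 µM.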 In a few lines:
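HeLa cells stably carrying EGFP interrupted by mutant beta-globin IVS2-705 intron (CMV-driven) were seeded at 500 cells/well, treated next day with compound for 2 days at 37C; corrected splicing restores EGFP, read as total peak GFP intensity per well.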

Assay [8] can be described thus: qHTS Assay for Identification of Small Molecule Antagonists for Thrombopoietin (TPO) Signaling Pathway (AID 918). Note: potency is the fitted concentration of half-maximal effect; nearly all actives have a fitted effect of over 60% in size. Particulars: TPO-dependent cell signaling reporter, antagonist mode. In a few lines: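 Luminescence read-out: GPIIb-promoter luciferase in Ba/F3 cells carrying human TPO receptor. Compounds added with 26 pM TPO (EC50), 24 hrs, 37 C, 5% CO2; cells deprived of IL-3 overnight beforehand. Inhibition of signal scored.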

The target of assay [9] is Pyruvate kinase (Leishmania mexicana) (UniProt Q27686). The assay is described as follows: qHTS Validation Assay for Inhibitors of Leishmania Mexicana Pyruvate Kinase (AID 945). In a few lines: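 LmPYK E451W 0.2 nM; 0.5 mM PEP, 0.1 mM ADP, 7 mM MgCl2, 50 mM KCl, imidazole pH 7.2, 0.01% Tween 20, 0.05% BSA; 1 h RT; PKLight luminescence; DMSO-normalized.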
Pyruvate kinase (Leishmania mexicana), sequence (Q27686 2-499 E452W): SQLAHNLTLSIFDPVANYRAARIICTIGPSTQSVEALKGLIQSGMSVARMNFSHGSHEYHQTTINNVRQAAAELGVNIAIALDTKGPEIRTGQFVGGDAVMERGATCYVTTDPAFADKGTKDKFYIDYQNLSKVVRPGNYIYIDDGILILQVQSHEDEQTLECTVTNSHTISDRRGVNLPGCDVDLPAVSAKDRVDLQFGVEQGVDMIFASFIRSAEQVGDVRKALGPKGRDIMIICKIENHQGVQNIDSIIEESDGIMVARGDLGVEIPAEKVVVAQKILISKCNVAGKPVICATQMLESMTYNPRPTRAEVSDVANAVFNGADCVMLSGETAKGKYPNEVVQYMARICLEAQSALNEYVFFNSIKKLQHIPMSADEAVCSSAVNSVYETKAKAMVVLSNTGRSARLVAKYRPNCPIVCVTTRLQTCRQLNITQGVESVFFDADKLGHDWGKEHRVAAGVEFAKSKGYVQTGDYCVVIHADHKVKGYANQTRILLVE

Inconclusive results are not listed. Active and inactive are the calls of the source. Calls come from the whole dose curve; as a rule, active = well fitted curve in the direction sought with a large enough effect; inconclusive = small, poorly fitted or top-dose-only effect, or another doubt; inactive = no such curve, though single readings can be large; an effect the other way counts as inactive or inconclusive. Peptide text beside a SMILES is read from it.

Muscarinic acetylcholine receptor M1 (Rattus norvegicus), sequence (P08482 whole entry, looked up): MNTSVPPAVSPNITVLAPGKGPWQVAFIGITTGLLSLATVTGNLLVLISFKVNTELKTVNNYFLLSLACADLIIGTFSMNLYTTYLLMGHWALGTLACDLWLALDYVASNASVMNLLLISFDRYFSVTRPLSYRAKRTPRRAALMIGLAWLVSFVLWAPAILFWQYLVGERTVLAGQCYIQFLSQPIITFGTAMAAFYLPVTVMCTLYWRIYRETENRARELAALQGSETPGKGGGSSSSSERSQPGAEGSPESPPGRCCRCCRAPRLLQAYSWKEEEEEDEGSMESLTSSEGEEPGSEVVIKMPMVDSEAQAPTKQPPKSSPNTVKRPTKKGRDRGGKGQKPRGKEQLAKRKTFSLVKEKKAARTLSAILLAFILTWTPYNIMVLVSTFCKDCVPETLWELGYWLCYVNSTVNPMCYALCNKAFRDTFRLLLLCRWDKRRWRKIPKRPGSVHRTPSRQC

With `O=Nc1c(-c2c(O)[nH]c3cc(Br)ccc23)[nH]c2ccccc12`, the Potency in [1] was 0.251 µM (active); in [2], 0.1 µM (active); in [3], 14.1 µM (active).

Consider `CN(C)c1ccc2nc3ccc(=[N+](C)C)cc-3sc2c1`, for which the Potency in assay [4], in [5] and in assay [6] was 10 µM (active) each time.

Consider `Cc1ccc(C)c(OCCCC(C)(C)C(=O)O)c1`, for which the Potency entry in assay [4], in assay [7], in assay [5] and in assay [6] was “inactive” each time.

Consider `O=c1c(O)c(-c2cc(O)c(O)c(O)c2)oc2cc(O)cc(O)c12`, for which, in [8], the Potency is 10 µM (active). In addition, the Potency result in assay [2], in assay [3] and in assay [9] was “inactive” in each case.

On to `C[C@H](Cc1ccc(O)c(O)c1)[C@@H](C)Cc1ccc(O)c(O)c1`, for which the Potency in [8] is 5.01 µM (active). In addition, the Potency result in assay [3] and in assay [9] was “inactive” throughout.

Regarding `c1ccc2[nH]c(-c3cscn3)nc2c1`, the Potency entry in assay [4], in [7], in assay [5] and in assay [6] was “inactive” in each case.

`Cc1c(OCC(F)(F)F)ccnc1CS(=O)c1nc2ccccc2[nH]1` (stereo not given): the Potency result in assay [1], in [7], in [3] and in assay [9] was “inactive” each time.

Take `COC(=O)[C@H](Cc1ccccc1)NC(=O)[C@@H](N)CC(=O)O` (H-Asp-Phe-OMe): the Potency result in assay [4], in assay [5] and in [6] was “inactive” in each case.

Consider `CNC[C@H](O)c1ccc(O)c(O)c1`, for which the Potency result in assay [1] and in [9] was “inactive” in each case.

As to `COc1ccc2cc([C@H](C)C(=O)O)ccc2c1`, the Potency entry in [1] and in assay [9] was “inactive” throughout.

Take `O=C(CCc1ccc(O)cc1)c1c(O)cc(O)cc1O`: the Potency result in [1], in assay [7], in [2], in assay [3] and in [9] was “inactive” in each case.

As for `NS(=O)(=O)c1cc(C(=O)O)c(NCc2ccco2)cc1Cl`, the Potency result in assay [4], in assay [7], in assay [5] and in assay [6] was “inactive” each time.

With `CCCc1cc(=O)[nH]c(=S)[nH]1`, the Potency result in assay [4], in [7], in assay [5] and in assay [6] was “inactive” throughout.
